In PubChem BioAssay AID2161 (National Center for Advancing Translational Sciences (NCATS), 2009):
Several values for one entry are separate records, joined by “and”; a condition that tells them apart may be missing. Identical values can stand only once. This is one part of the list. Values without a mark were called inactive. Activity calls are given as the source filed them. Calls come from the whole dose curve; as a rule, active = well fitted inhibition curve with a large enough effect; inactive = no such curve, though single readings can be large or run the other way.

target: Papain (Carica papaya) (UniProt P00784); test: qHTS Assay for Inhibitors of Papain: Counterscreen for Cruzain Assay; conditions: purified papain, Z-FR-AMC fluorescence cleavage; max response, negative = inhibition: active compounds read low
Description: Assay Provider: Shoichet, Brian; University of California, San Fancisco Screening Center PI: Austin, C.P. Screening Center: NIH Chemical Genomics Center [NCGC] The following papain assay is a counterscreen for a related protein cruzain (AID: 1478). Cruzain is a cysteine protease from the tropical parasite Trypanosoma cruzi. Activity against papain was used to help prioritize chemical series active against cruzain. Papain is a closely related cysteine protease known to utilize the same Z-FR-AMC fluorogenic substrate as cruzain. The fluorogenic assay used for cruzain was utilized here as well, with the exception of the reducing agent, which was 5 mM cystein here instead of DTT. Fluorogenic coumarin-based Z-FR-AMC substrate was used; proteolytic cleavage releases AMC, whose fluorescence is measured at 360 nm excitation and 450 nm emission. Purified papain was supplied by the labs of Profs. James McKerrow and Brian Shoichet, UC San Francisco. This assay had 0.01% Triton X-100 concentration.
Buffer: 100 mM Sodium Acetate, pH 5.5, 5 mM DTT, Triton X-100 concentration: 0.01%. Reagents/Controls: Buffer in columns 3 and 4 as negative control (no enzyme). Substrate solution: 2 uM final concentration of Z-FR-AMC (catalog number I-1160, Bachem) dispensed throughout the plate. Enzyme: 12 nM Papain final concentration. Assay Steps: Three uL of enzyme or buffer were dispensed to 1536-well Greiner black solid bottom plates. Compounds and controls (23 nL) were transferred via Kalypsys PinTool. The plates were incubated for 15 min at room temperature, and then 1 uL of substrate solution was added to start the reaction. The plates were immediately transferred to and read 4 times every 30 seconds for 2 min on ViewLux High-throughput CCD imager (Perkin-Elmer) using 360 nm excitation and 450 nm emission fluorescence protocol. The fluorescence intensity difference between the third and the first time points (time lapse of 60 seconds) was used to compute reaction progress. Data was normalized to neutral (no compound) and negative (no enzyme) controls.
Note: nearly all actives have a fitted effect of over 35% in size.
Potency is the fitted concentration of half-maximal effect.
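Throughout, for max response, negative = inhibition: 0% = no-compound wells and -100% = no-enzyme wells.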

Chain of Papain (Carica papaya) (P00784 whole entry, looked up): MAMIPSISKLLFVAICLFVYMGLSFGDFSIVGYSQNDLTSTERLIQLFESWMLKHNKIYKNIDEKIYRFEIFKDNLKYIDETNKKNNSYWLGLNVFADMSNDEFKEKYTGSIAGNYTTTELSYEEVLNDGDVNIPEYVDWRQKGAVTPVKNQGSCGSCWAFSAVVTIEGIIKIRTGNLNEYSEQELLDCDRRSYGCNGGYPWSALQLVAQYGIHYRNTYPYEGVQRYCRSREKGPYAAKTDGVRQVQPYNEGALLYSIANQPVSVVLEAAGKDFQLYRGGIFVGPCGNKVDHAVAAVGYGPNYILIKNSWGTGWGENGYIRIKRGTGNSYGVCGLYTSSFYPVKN

| Compound | Potency | max response, negative = inhibition |
| --- | --- | --- |
| N#Cc1nc(N)nc(N(c2ccccc2)c2ccccc2)n1 | 8.91 µM (active) and 11.2 µM (active) |  |
| O=C1OC(/C=C/c2ccccc2)=NC/1=C/c1ccco1 |  | -2.34% |
| CC(C)C[C@H](NC(=O)[C@@H]1O[C@H]1C(=O)O)C(=O)NCCCCN=C(N)N | 0.01 µM (active) |  |
| N#Cc1nc(Nc2cccc(Cl)c2)nc(NC2CCCC2)n1 | 0.891 µM (active) |  |
| O=C(OCN1C(=O)c2ccccc2C1=O)/C(=C\c1ccco1)NC(=O)c1ccccc1 |  | -35.6% |
| CCCCNC(=O)Cn1c(SCc2cccc(Cl)c2)nc2ccncc21 |  | -12% |
| C=CCNC(=O)c1ccc2nc(-c3ccco3)c(-c3ccco3)nc2c1 |  | -64.7% |
| Cn1c(C(=O)NCCN2CCc3ccccc3C2)cc2c(=O)[nH]c3ccccc3c21 |  | -20.9% |
| Cc1ccc(-c2c3c(=O)n(C)c(=O)n(C)c3cn2-n2cnnc2)cc1 | 28.2 µM (active) |  |
| Cc1ccc(SCCC(=O)OCC(=O)Nc2ncc(Cl)cc2Cl)cc1 |  | -6.29% |
| c1ccc2cc3c(NCCN4CCOCC4)ccnc3cc2c1 |  | -50.2% |
| N#Cc1nc(Nc2cc(F)cc(Cl)c2)nc(NC2CCCC2)n1 | 1.12 µM (active) |  |
| CCN(CC)c1nc(C#N)nc(OC)n1 | 5.01 µM (active) |  |
| CCc1ccc(OCCCn2c(CCCNC(=O)C3CCCCC3)nc3ccccc32)cc1 |  | -1.28% |
| C=CC(=O)c1ccc2ccccc2c1 | 12.6 µM (active) |  |
